Source: the supplement of paper PMC11417369
± gives the standard deviation of the averaged measurements. In all, about 25,000 sequences were measured (“ln(normalized median fluorescence intensity)”: median about 8.9, highest 2% from about 10 on). This is one part of a sample in which the highest values are shown more often than they occur.

These sequences were tested on PfAP2-LT AP2 domain (GST-tagged) (assay: gcPBM binding intensity (ln(normalized median fluorescence intensity)); higher = stronger DNA binding).
Summary of the method: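 GST-tagged P. falciparum DNA-binding domains produced in E. coli were incubated for 1 h on an Agilent 4 × 180k array of primer-extended double-stranded 36-bp intergenic genomic probes with negative controls. Binding intensity is the highest Masliner-normalised natural-log median intensity across replicate spots of either probe orientation, with bound protein detected by Alexa488 anti-GST antibody at 488 nm.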

Sequence	gcPBM binding intensity (ln)
TGAACTCATAGGAAAACACACATATGTGCAATATAT [CACACA_site6231]	9.12 ± 0.36
AAATAAAATAAAACAACACACACGAATGTATAAATA [CACACA_site885]	9.45 ± 0.33
ATTAAAAAAATTAAAAGTACACATATTTCAATGATA [XGTACX_site5606]	8.43 ± 0.41
AGCACAAGCACAAGCACACATTTATATATAAATACA [CACACA_site4642]	9.1 ± 0.47
ATAAAAAGGAAACACACACACACACCCATATATATA [CACACA_site904]	10.41 ± 0.042
TATTAATTATATTTATGTACATAATCATATTATTAT [XGTACX_site7938]	8.94 ± 0.44
TTTGAAATATATTTAGTGCATATATATTGATTATAA [GTGCAC_site9604]	8.39 ± 0.38
AACTATTACTTTCTTTCACACATTTTTTTTTTTTTT [CACACA_site5355]	8.94 ± 0.59
TTTGTTGACGGACACACACACATACAGATATATATA [CACACA_site5292]	9.4 ± 0.27
AAAAAAAAAAAAAACACACACACACCCAAATACATA [CACACA_site708]	9.99 ± 0.24
TGCAAGGAAAAACACACACACACATAAATGTATATA [CACACA_site751]	9.79 ± 0.25
TATATATATATATAATGTACAAACTCCTTTATATAT [XGTACX_site4545]	9.05 ± 0.2
CGTGGGAGCAGACACACACACACACGCATATTTATA [CACACA_site6290]	9.89 ± 0.45
TACACAAACAGACACACACACACACGCGCACAAAAA [CACACA_site7192]	10.06 ± 0.042
ATATATATATATATATGTACATATAATTTTTTTTTT [XGTACX_site6948]	9.56 ± 0.16
AAAGAAAGAAGACACACACACATATATAAATATCAA [CACACA_site7715]	9.88 ± 0.23
AGGCACGTGTTATATACACACATAATCAAATAAACT [CACACA_site7852]	9.36 ± 0.38
CAAACAAATTGTGAAACACACATATATATATATATA [CACACA_site2001]	9.81 ± 0.057
ATAGTATACAGACACACACACACACCGATATATATA [CACACA_site8511]	10.1 ± 0.13
ATACAAATTGTTTAAAGTACAAATTACACCTCTTAA [XGTACX_site6888]	8.62 ± 0.44
CCTGAACACATACATACACACACACTAATAAAAAAA [CACACA_site8023]	9.69 ± 0.46
TGGTAATACCCATACACACACACATACACATATATA [CACACA_site8877]	9.76 ± 0.32
AATAACCACAGACACACACACATATAAATATAAATA [CACACA_site7631]	10 ± 0.46

Sequence	gcPBM binding intensity (ln)
GTAAGAAACGGACACACACACATATATATATATATA [CACACA_site4593]	10.39 ± 0.05
TACATACATAAACACACACACACATATATATATATA [CACACA_site8953]	10.2 ± 0.23
ATTATATATATATATACACACACATATATATATATA [CACACA_site8373]	9.47 ± 0.25
AGTGAATATTACGAAACACACAAAAAAATACATTTC [CACACA_site511]	9.09 ± 0.38
TAAATATAAACACAAACACACACATATATATATATA [CACACA_site7978]	10.04 ± 0.035
TTTAATTTGTTATACACACACAAAAAAAATTATAAA [CACACA_site3937]	8.93 ± 0.46
AAAAAAATTAAACATGAAGAATAAGGAACAAAAAAA [CACACA_negctrl_site1607]	8.78 ± 0.55
AAAACAAACAGACACACACACATATTTATATTTATA [CACACA_site7681]	9.79 ± 0.4
ATAGACAGCGCACAAACACACAAACACCCACCCACA [CACACA_site8043]	9.99 ± 0.31
AATACACACCTGTGGGTGCTTATAATAAGCCACAAA	8.95 ± 0.45
AGCCTCGGGGTCATATATATATATATATATATATAT [CACACA_negctrl_site512]	10.35 ± 0.05
TTTTTTTTTTTTTTTTTTTTTTTCTTTATTTTTTTT [CACACA_negctrl_site703]	8.16 ± 0.43
ATAAAAGATTTATACATACACACATATTATATTCAC [CACACA_site3714]	9.02 ± 0.42
CAAAAATAACGAGTCAAACACACATATATATATATA [CACACA_site2038]	9.86 ± 0.3
CGCATACACAGACACACACACACATATAAATATGTA [CACACA_site6444]	9.98 ± 0.47
CATAAATACAGATATACACACATATATATATATATA [CACACA_site4528]	9.7 ± 0.45
ATTATTTTATTATAGTGTACTTTTTTAATCAAAGGA [XGTACX_site8921]	8.44 ± 0.4
ATGGACATTTTATAAATCACAATGGATATTTTATAA [CACACA_negctrl_site1830]	8.41 ± 0.42
TACACGCATAAACACACACACACACCCATATATATA [CACACA_site8114]	10.24 ± 0.05
ATTCATATGAAACACACACACACACCCATAAAAAAA [CACACA_site3246]	10.2 ± 0.2
TCTTTTTTTTTTTATTGTACAAGAAAAGGAAAAAAT [XGTACX_site3717]	8.05 ± 0.31
AATACATATAATACAACACACAAGTAATATAAACCT [CACACA_site3597]	9.34 ± 0.29
AAATTATAATATAATACACACATAAAAAAAAAATCA [CACACA_site3634]	9 ± 0.44

Sequence	gcPBM binding intensity (ln)
CTTGTCATTTTGCACACACACATGTATAGGTTATTA [CACACA_site7431]	9.67 ± 0.16
CCTAAATAAATGGACACACACATATATATATATATA [CACACA_site1439]	9.85 ± 0.29
TTTATATTGATATATACACACATATACATCCTATTT [CACACA_site7442]	9.11 ± 0.42
ATTTAATTTTCCAAATGTACTTATATTTTTATGAAA [XGTACX_site6144]	8.27 ± 0.4
TGAAAAAAGAAAAATACACACATATAATATAATATA [CACACA_site2255]	9.02 ± 0.49
ATTTTTTTGGAATTCACACACAAAAAAAAAAATAAA [CACACA_site2081]	8.79 ± 0.47
AATTAAAAAAAATACACACACACATACCCATATATA [CACACA_site5767]	9.85 ± 0.28
TACATACACAGACACACACACATATATATATATATA [CACACA_site3557]	10.1 ± 0.19
AAAAAAACAACATGCACACGCACACCCAAAAAAAGC [CACACA_site72]	9.84 ± 0.32
TATATTATTAATTAGGGTACAAAAAAAAAATTTTTT [XGTACX_site7762]	8.3 ± 0.48
TGCAGTCTGGAGAAACGTACATAGTATCTGGTAGCT [XGTACX_site4937]	8.94 ± 0.57
AAAAAATATTGAAGTACACACATTATAAACTTTTTT [CACACA_site5029]	8.86 ± 0.49
ATTCTACACCCACATACACACATATATATATATATA [CACACA_site3426]	10 ± 0.085
ATAAAATACATATAAACACACATATAAACCGACATA [CACACA_site2477]	9.28 ± 0.38
TATATATAATATGAATGTACACAAAAAGGTAATACA [XGTACX_site6202]	9.11 ± 0.62
TCTTTTTGCATGTGTGTGCGCACAAAATACACAAAA [GTGCAC_site9718]	9.39 ± 0.3
AAAATATATGAAAACAGTACATATAAAAATTAAAAA [XGTACX_site2594]	8.75 ± 0.64
GTGGAAAAAAATAATTGTACACAATAATAAATATAT [XGTACX_site2414]	8.87 ± 0.45
AGTATACAGATATATACACACATATATATATATATA [CACACA_site4323]	9.935 ± 0.021
AATCATGCTCCGGAAAGTACATAAATAAATAAATAA [XGTACX_site1690]	8.85 ± 0.56
AAAAAAAAAAGAAACACACACATATATATATAGAAT [CACACA_site1777]	9.44 ± 0.39
AAACTTGTAAGAAACACACACACACCCATATATATA [CACACA_site797]	9.96 ± 0.15
CATACATACAGACACACACACATATAAATACATACA [CACACA_site6533]	9.88 ± 0.35

Sequence	gcPBM binding intensity (ln)
ATATATATATATATATGTACATATTTCTCCATTTTT [XGTACX_site2869]	9.61 ± 0.39
TTAATAACAAAATAAACACACATATATAAATCCACA [CACACA_site1590]	9.09 ± 0.38
GCTATAAATACAGACGCACACATATACATACAGATA [CACACA_site5778]	9.33 ± 0.42
TTTTTTTTTTAAATGTGTCCTCATTATAATATATGT [XGTACX_site5331]	8.65 ± 0.47
TTTAAACAAGGATCCACACACCCCAAAAAAAAAAGA [CACACA_site680]	9.26 ± 0.4
ATATATATATAATTATATAAAATATATCATATGTTA [XGTACX_negctrl_site47]	8.53 ± 0.42
ACACGCACATATATATAAATATATATATATATAAAT [CACACA_negctrl_site1781]	9.6 ± 0.28
AATATATAGAAACACACACACAAAAAAAAAAAAAAA [CACACA_site1326]	9.27 ± 0.47
AAAATATGTAGCTACACACACATAAACAAAATAACA [CACACA_site1007]	9.41 ± 0.3
TAAACAAATAAATAAACACACAATATATGTATATAT [CACACA_site3803]	9.05 ± 0.38
ATGTTACACCGACACACACACATAAAAAAACAAAAA [CACACA_site5750]	9.61 ± 0.42
GATAATTATGGACACACACACACACCCACAACTAAA [CACACA_site8824]	10.2 ± 0.35
AATATAAATAAACACACACACATATATATATATATT [CACACA_site2906]	9.79 ± 0.21
TACACAAGCGGACACACACACATATATATATATATA [CACACA_site4832]	10.415 ± 0.0071
GGAACAAATAATATCACACATATATATATATATATA [CACACA_site5670]	10.2 ± 0.41
TACACCCACCAACACACACACACACTAATAAAAAAA [CACACA_site8060]	10.1 ± 0.44
TTTGTGCCTATAAATTAACACACAGAAATATATAGA [CACACA_site8175]	9.06 ± 0.28
CAAGGAACCAGACACACACACATAAATGTATATATA [CACACA_site752]	9.62 ± 0.47
TTATATTATGGACACACACACAAAAAAAAAAAAAAA [CACACA_site7744]	9.32 ± 0.51
TAAAAAATAAAAATTGCACACTAAAAAATTACGCAC [CACACA_site9129]	8.76 ± 0.41
